# Laboratory results published in PubChem BioAssay (EPA / NIEHS).
# Where “and” joins values, the source holds several entries; their conditions need not be identical. Identical values can stand only once. Inconclusive results are not listed. Some structures have more than one record in an assay (separate samples or runs), and their calls can disagree. Calls of active or inactive are those of the source. The calls were made as follows, unless noted: active = hit-call score of the fitted dose curve at least 0.9, where 1 is the maximum; inactive = score below 0.9.
# Assays:
# [1] = tested on: DIO2 (gene 1734); test: CCTE_GLTED_hDIO2: CCTE's human Deiodinase 2 (DIO2) Inhibition Assay, Great Lakes Toxicology and Ecology Division (GLTED) Lab (AID 2284050; active = hit-call score of the fitted dose curve at least 0.9, where 1 is the maximum)
# Outline: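 Cell-free human DIO2 enzyme was incubated with test chemical for 3 h; iodide liberated from substrate was then quantified by the Sandell-Kolthoff reaction (absorbance), run in triplicate. Loss of signal versus DMSO baseline indicated inhibition.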
# [2] = tested on: DIO3 (gene 1735); test: CCTE_GLTED_hDIO3: CCTE's human Deiodinase 3 (DIO3) Inhibition Assay, Great Lakes Toxicology and Ecology Division (GLTED) Lab (AID 2284055; active = hit-call score of the fitted dose curve at least 0.9, where 1 is the maximum;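 as to AC50: potency is for inhibition seen as loss of released iodide signal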)
# Outline: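 Cell-free assay with human DIO3 enzyme produced by adenovirus expression; enzyme incubated with test chemical for 3 hours. Liberated iodide then measured by Sandell-Kolthoff absorbance; loss of signal versus DMSO baseline indicates inhibition, run in triplicate.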
# [3] = CCTE_Shafer_MEA_acute_AB: CCTE's Alamar Blue Assay for Cytotoxicity in the Neural Acute Assay, Shafer Lab (AID 2284069; active = hit-call score of the fitted dose curve at least 0.9, where 1 is the maximum;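 also: active compounds lower the viability signal compared with DMSO wells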)
# Outline: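 Cytotoxicity endpoint for acute MEA exposures of primary rat cortical neurons on day 13 or 15. Resazurin reduction is read fluorescently at 544/590 nm, with DMSO as the negative-control baseline.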
# [4] = CCTE_Shafer_MEA_dev_burst_duration_mean: CCTE's Neural Network Formation Assay for Mean Burst Duration, Shafer Lab (AID 2284045);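 as to AC50: curve fitted for loss meaning shorter burst duration than DMSO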
# Outline: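 Read-out: average first-to-last-spike interval within single-electrode bursts, averaged over bursting electrodes per well, then summarised as area under the curve across days 5, 7, 9 and 12. Developing rat cortical networks were exposed from day 0.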
# [5] = CCTE_Shafer_MEA_dev_interburst_interval_mean: CCTE's Neural Network Formation Assay for Mean Interburst Interval, Shafer Lab (AID 2284046);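 also: well-mean interburst interval of bursting electrodes as AUC over four recording days; curve fitted for decrease in interburst interval relative to DMSO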
# Outline: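 Network formation assay in primary rat cortical cultures, exposed from DIV 0 to 12. Mean interburst interval per well, integrated as AUC over four recordings.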
# [6] = CCTE_Shafer_MEA_dev_inter_network_spike_interval_mean: CCTE's Neural Network Formation Assay for Mean Inter-network Spike Interval, Shafer Lab (AID 2284047);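 as to AC50: potency for a decrease in mean inter-network spike interval below DMSO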
# Outline: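 Compound was given at plating to primary rat cortical neurons and renewed with full medium changes on DIV 5 and 9. Extracellular activity was recorded on days 5, 7, 9, 12; AUC values were fitted for loss relative to DMSO control.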
# [7] = CCTE_Shafer_MEA_dev_network_spike_number: CCTE's Neural Network Formation Assay for Number of Network Spikes, Shafer Lab (AID 2284048);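 also: synchronized bursts across electrodes counted on days 5 7 9 12 and integrated as AUC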;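 as to AC50: fit as a loss of signal meaning fewer network spikes than DMSO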
# Outline: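 Developing networks of primary rat cortical neurons are treated over 12 days starting at plating, with media and compound fully replaced on DIV 5 and 9. Network spike counts from four recording days are integrated as trapezoidal AUC.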
# [8] = CCTE_Shafer_MEA_dev_network_spike_peak: CCTE's Neural Network Formation Assay for Mean Number of Electrodes in Network Spike, Shafer Lab (AID 2284049);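 as to AC50: fitted for loss of signal meaning fewer electrodes in network spikes than DMSO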
# Outline: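 Rat cortical primary culture, 1.5 x 10^5 cells/well, 48-well MEA (16 electrodes/well). Dosing day 0 through DIV 12, full media/compound exchange DIV 5, 9. AxIS adaptive spike detection; AUC over days 5/7/9/12; loss-of-signal vs DMSO.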
# [9] = CCTE_Shafer_MEA_dev_spike_duration_mean: CCTE's Neural Network Formation Assay for Mean Spike Duration, Shafer Lab (AID 2284051);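 also: mean network spike duration pooled as area under curve over DIV 5 to 12 recordings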;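 as to AC50: potency for a decrease in mean network spike duration versus DMSO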
# Outline: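 With DMSO as baseline, loss of mean network spike duration was scored from extracellular recordings of rat cortical neurons on MEA plates. Exposure spanned plating to DIV 12; the four recording days were collapsed into one AUC value.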
# [10] = CCTE_Shafer_MEA_dev_network_spike_duration_std: CCTE's Neural Network Formation Assay for Standard Deviation of Network Spike Duration, Shafer Lab (AID 2284052);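 also: area under curve of spike duration SD across recording days 5 to 12; hits are decreases in network spike duration SD versus DMSO vehicle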
# Outline: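 Developing networks of rat cortical neurons were exposed over twelve days in vitro on 48-well MEA plates. Trapezoidal AUC of recordings (DIV 5–12) was analysed for signal loss relative to DMSO vehicle.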
# [11] = CCTE_Shafer_MEA_dev_per_network_spike_spike_number_mean: CCTE's Neural Network Formation Assay for Mean Number of Spikes in a Network Spike, Shafer Lab (AID 2284053);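 as to AC50: fitted as decrease in spikes per network spike relative to DMSO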
# Outline: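 First, rat cortical cells (1.5 x 10^5/well) were seeded onto MEA wells; second, dosing began at plating and was refreshed on DIV 5 and 9; finally, network-spike spike counts across DIV 5–12 were summarized as AUC.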
# [12] = CCTE_Shafer_MEA_dev_per_network_spike_spike_percent: CCTE's Neural Network Formation Assay for Percent of Spikes in a Network Spike, Shafer Lab (AID 2284054)
# Outline: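 Rat primary cortical cultures, 1.5 x 10^5 cells/well on MEA. Continuous compound exposure d0–12, medium/compound renewed DIV 5, 9. Network-spike spike % (0.05 s peak window), AUC over 4 recordings, DMSO baseline.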
# [13] = CCTE_Shafer_MEA_dev_LDH: CCTE's Lactate Dehydrogenase Assay for Cytotoxicity in the Neural Network Formation Assay, Shafer Lab (AID 2284068; active = hit-call score of the fitted dose curve at least 0.9, where 1 is the maximum;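 also: exposure for twelve days from plating with re-dosing on DIV 5 and 9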)
# Outline: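 Developing rat cortical networks on MEA plates are exposed to compound for 12 days from plating. LDH activity is measured spectrophotometrically, with DMSO as baseline.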
# [14] = CCTE_Shafer_MEA_dev_AB: CCTE's Alamar Blue Assay for Cytotoxicity in the Neural Network Formation Assay, Shafer Lab (AID 2284083; active = hit-call score of the fitted dose curve at least 0.9, where 1 is the maximum;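 also: resazurin reduction fluorescence as viability of cultured neurons; twelve days of exposure from plating with re-dosing on DIV 5 and 9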)
# Outline: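 Cytotoxicity companion to the developmental MEA: primary rat cortical neurons, 12-day exposure starting day 0, compound refreshed DIV 5 and 9; resazurin fluorescence, fitted against DMSO vehicle.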
# [15] = CCTE_Shafer_MEA_dev_mutual_information_norm: CCTE's Neural Network Formation Assay for Mutual Information Normalization, Shafer Lab (AID 2284091);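 as to AC50: mutual information between electrodes summarised as area under curve across four recording days; potency is for a decrease in mutual information relative to DMSO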
# Outline: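 Developing rat cortical networks on 16-electrode MEA wells are treated throughout formation (DIV 0–12). Shared electrode information is recorded four times, converted to area-under-curve, and fitted for decreases against DMSO vehicle.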
# [16] = CCTE_Shafer_MEA_dev_correlation_coefficient_mean: CCTE's Neural Network Formation Assay for Mean Correlation Coefficient, Shafer Lab (AID 2284093);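 as to AC50: well mean pairwise spike train correlation integrated as AUC over recording days 5 to 12; potency fitted for loss of correlation relative to DMSO vehicle wells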
# Outline: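 Extracellular firing from rat cortical networks on 48-well MEAs, DMSO-referenced, negative fitting direction. Compound present from plating to DIV12; mean pairwise correlation per well integrated over DIV5–12 recordings by trapezoidal AUC.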
# [17] = UKN5_HCS_SBAD2_cell_viability: Viability Assessment in the University of Konstanz (UKN) Leist Lab Neurite Outgrowth Assay in human iPSC-derived immature Dorsal Root Ganglia Neurons (UKN5) (AID 2284056)
# Outline: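 iPSC-derived immature peripheral neurons (SBAD2) seeded on Matrigel with CHIR99021, SU5402 and DAPT, dosed 1 h later for 24 h. Viability from Hoechst H-33342 and calcein-AM live staining, high-content imaging; bidirectional fit versus DMSO.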
# [18] = UKN5_HCS_SBAD2_neurite_outgrowth: University of Konstanz (UKN) Leist Lab Neurite Outgrowth Assay in human iPSC-derived immature Dorsal Root Ganglia Neurons (UKN5) (AID 2284070); details: actives raise or lower the signal
# Outline: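 Human iPSC-derived immature DRG neurons (SBAD2) on Matrigel with CHIR99021 (1.5 uM), SU5402 (5 uM), DAPT (5 uM); compounds added 1 h post-seeding for 24 h. Calcein-AM neurite area imaged; bidirectional fit vs DMSO.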
# [19] = UKN2_HCS_IMR90_neural_migration: University of Konstanz (UKN) Leist Lab Neural Crest Cell Migration Assay in human induced IMR90 Pluripotent Stem Cells (UKN2) (AID 2284204); details: actives raise or lower the signal
# Outline: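 Migration of human IMR90-derived neural crest cells into a stopper-defined gap is imaged after 24 h chemical treatment. Activity is fitted bidirectionally relative to DMSO.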
# [20] = UKN4_HCS_LUHMES_neurite_outgrowth: University of Konstanz (UKN) Leist Lab Neurite Outgrowth Assay in human LUHMES cells (UKN4) (AID 2284206); details: actives raise or lower the signal
# Outline: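 LUHMES neuronal precursors differentiated 2 days, replated without cAMP/GDNF, then exposed to chemicals for 24 h. Neurite area imaged by high-content microscopy after calcein-AM staining; Hoechst H-33342 marks viability. Bidirectional fit versus DMSO.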
structure (smiles),measurement,setting,value
CC(=O)NC1(c2cccc(F)c2)CCN(CC[C@@]2(c3ccc(Cl)c(Cl)c3)CN(c3ccccc3)C(=O)CO2)CC1,AC50,[1],82.6 µM (active)
same,outcome,[2],inactive
same,outcome,[3],inactive
Cc1cc(CCN2CCN(c3nsc4ccccc34)CC2)cc2c1NC(=O)CC2(C)C,outcome,[3],inactive
c1ccc2cc3c(ccc4ccccc43)cc2c1,outcome,[4],inactive
same,outcome,[5],inactive
same,outcome,[6],inactive
same,outcome,[7],inactive
same,AC50,[8],10 µM (active)
same,AC50,[1],70 µM (active)
same,outcome,[9],inactive
same,outcome,[10],inactive
same,outcome,[11],inactive
same,outcome,[12],inactive
same,AC50,[2],65.8 µM (active)
same,outcome,[13],inactive
same,outcome,[14],inactive
same,outcome,[15],inactive
same,outcome,[16],inactive
CC(C)CCCCCCOC(=O)CCCCC(=O)OCCCCCCC(C)C,outcome,[3],inactive
CCc1ccc(CCOc2ccc(CC3SC(=O)NC3=O)cc2)nc1 (centres undefined),outcome,[3],inactive
CC1=C(/C=C/C(C)=C/C=C/C(C)=C/C(=O)O)C(C)(C)CCC1,outcome,[4],inactive
same,AC50,[5],3.54 µM (active)
same,AC50,[6],0.319 µM (active)
same,AC50,[7],7.99 µM (active)
same,AC50,[8],24.1 µM (active)
same,AC50,[1],60.4 µM (active)
same,AC50,[9],10.1 µM (active)
same,AC50,[10],2.98 µM (active)
same,outcome,[11],inactive
same,AC50,[12],26.9 µM (active)
same,AC50,[2],34.7 µM (active)
same,outcome,[17],inactive
same,AC50,[13],19 µM (active)
same,outcome,[18],inactive
same,outcome,[14],inactive
same,AC50,[15],7.47 µM (active)
same,AC50,[16],23.4 µM (active)
same,AC50,[19],5.77 µM (active)
same,AC50,[20],29.8 µM (active)
CC#C[C@]1(O)CC[C@H]2[C@@H]3CCC4=CC(=O)CCC4=C3[C@@H](c3ccc(N(C)C)cc3)C[C@@]21C,AC50,[4],2.98 µM (active)
same,outcome,[4],inactive
same,AC50,[5],2.69 µM (active)
same,outcome,[5],inactive
same,outcome,[6],inactive
same,AC50,[7],8.75 µM (active)
same,outcome,[7],inactive
same,AC50,[8],2.53 µM (active) and 22.2 µM (active)
same,AC50,[9],4.55 µM (active) and 21.8 µM (active)
same,AC50,[10],8.66 µM (active)
same,outcome,[10],inactive
same,AC50,[11],1.38 µM (active) and 15 µM (active)
same,AC50,[12],3.55 µM (active) and 23.1 µM (active)
same,AC50,[13],16.4 µM (active) and 25.1 µM (active)
same,outcome,[3],inactive
same,AC50,[14],16.5 µM (active) and 25.4 µM (active)
same,AC50,[15],1.07 µM (active) and 11.7 µM (active)
same,AC50,[16],6.26 µM (active) and 22.2 µM (active)
same,AC50,[19],9.67 µM (active) and 5.64 µM (active)
same,AC50,[20],10 µM (active)
c1ccc2c(c1)ccc1ccccc12,outcome,[4],inactive
same,outcome,[5],inactive
same,outcome,[6],inactive
same,outcome,[7],inactive
same,outcome,[8],inactive
same,outcome,[9],inactive
same,outcome,[10],inactive
same,outcome,[11],inactive
same,outcome,[12],inactive
same,outcome,[13],inactive
same,outcome,[14],inactive
same,outcome,[15],inactive
same,outcome,[16],inactive
ClC1=C(Cl)C(Cl)(Cl)C(Cl)=C1Cl,AC50,[1],23.9 µM (active)
same,AC50,[2],3.14 µM (active)
NC(=O)N(O)[C@@H]1C=C[C@H](Oc2cccc(Oc3ccc(F)cc3)c2)C1,AC50,[1],36.5 µM (active)
same,AC50,[2],30.5 µM (active)
same,outcome,[3],inactive
CN1CCC[C@H]1c1cccnc1,outcome,[4],inactive
same,outcome,[5],inactive
same,outcome,[6],inactive
same,outcome,[7],inactive
same,outcome,[8],inactive
same,outcome,[9],inactive
same,outcome,[10],inactive
same,AC50,[11],6.37 µM (active)
same,outcome,[12],inactive
same,outcome,[17],inactive
same,outcome,[3],inactive
same,outcome,[18],inactive
same,outcome,[15],inactive
same,outcome,[16],inactive
same,outcome,[19],inactive
same,outcome,[20],inactive
